Results taken from PubChem BioAssay (NCI).
The panel holds about 79,000 compounds, 15% with a hit somewhere; the sample as a whole holds those more often. Activity calls are given as the source filed them. Cut-off read from the data, not from the text of the source: active = growth inhibition above about 70%; inactive = the rest.

Assays:
[1] = NCI Yeast Anticancer Drug Screen. Data for the rad52 strain (AID 147);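 note: 0% = growth of vehicle-treated control cultures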; details: S. cerevisiae rad52 mutant growth inhibition, hits give high values
How it was run: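 Compounds are applied to a genetically defined yeast strain lacking normal DNA damage repair, and inhibition of growth is expressed relative to cultures given vehicle only.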

[2] = NCI Yeast Anticancer Drug Screen. Data for the rad50EPP+ strain (AID 151);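 note: 0% = growth of vehicle-treated control cultures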; details: S. cerevisiae rad50 mutant strain, hits give high values
How it was run: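 Compounds were applied to the rad50EPP+ yeast strain, which bears a defined DNA repair alteration, and growth inhibition was determined relative to vehicle-treated cultures.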

[3] = NCI Yeast Anticancer Drug Screen. Data for the mgt1 strain (AID 153); details: S. cerevisiae mgt1 mutant growth inhibition, hits give high values
How it was run: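 Strain: mgt1 yeast, one of a set carrying defined DNA damage repair or cell cycle control alterations. Compound-treated growth compared with vehicle.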

[4] = NCI Yeast Anticancer Drug Screen. Data for the rad50 strain (AID 155);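 note: 0% = growth of vehicle-only cultures of the same strain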; details: S. cerevisiae rad50 strain growth inhibition, hits give high values
How it was run: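 Growth of the mutant yeast was measured after compound exposure and referenced to vehicle-treated cultures.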

[5] = NCI Yeast Anticancer Drug Screen. Data for the mec2-1 strain (AID 157); details: S. cerevisiae mec2-1 strain, hits give high values
How it was run: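 Strain: mec2-1 (DNA repair/cell cycle alteration). Compound exposure, then growth measured; inhibition expressed relative to vehicle.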

[6] = NCI Yeast Anticancer Drug Screen. Data for the rad14 strain (AID 159);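 note: 0% = growth of vehicle-treated control cultures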; details: S. cerevisiae rad14 strain growth inhibition, hits give high values
How it was run: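 Here, inhibition of yeast growth was measured after compound exposure, using a strain with a genetic defect in DNA damage repair and vehicle-treated cultures as the reference.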

[7] = NCI Yeast Anticancer Drug Screen. Data for the sgs1 mgt1 strain (AID 161);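 note: 0% = growth of cultures given vehicle only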; details: S. cerevisiae sgs1 mgt1 strain, hits give high values
How it was run: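 Genetically altered yeast, compound exposure, growth inhibition relative to vehicle.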

[8] = NCI Yeast Anticancer Drug Screen. Data for the CLN2oe strain (AID 163);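 note: 0% = growth of vehicle-only control cultures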; details: S. cerevisiae CLN2oe strain, hits give high values
How it was run: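 Growth of a genetically modified yeast strain is measured after compound exposure and compared with cultures given vehicle alone.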

[9] = NCI Yeast Anticancer Drug Screen. Data for the cln2 rad14 strain (AID 165);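 note: 0% = growth equal to vehicle treated cultures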; details: S. cerevisiae cln2 rad14 strain, hits give high values
How it was run: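 Compounds are applied to the cln2 rad14 yeast strain, and growth is then compared with that of vehicle-treated cultures to give inhibition.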

[10] = NCI Yeast Anticancer Drug Screen. Data for the bub3 strain (AID 167); details: S. cerevisiae bub3 mutant strain, hits give high values
How it was run: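 Whole-cell yeast assay. The mutant strain was incubated with compounds, and growth inhibition was determined by comparison with vehicle-treated cells.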

[11] = NCI Yeast Anticancer Drug Screen. Data for the wt2 strain (AID 169);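 note: 0% = growth of vehicle-treated yeast cultures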; details: S. cerevisiae wt2 strain growth inhibition, hits give high values
How it was run: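 This strain belongs to a panel of yeast strains with defined genetic alterations in DNA damage repair or cell cycle control. Compounds are applied, and growth inhibition is measured against vehicle-treated cultures.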

[12] = NCI Yeast Anticancer Drug Screen. Data for the mlh1 strain (AID 171);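 note: 0% = growth of vehicle-treated control cultures of the same strain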; details: S. cerevisiae mlh1 strain growth inhibition, hits give high values
How it was run: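 Growth of the mutant yeast strain after compound exposure, expressed as inhibition relative to vehicle-only controls.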

[13] = NCI Yeast Anticancer Drug Screen. Data for the sgs1 strain (AID 173);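 note: 0% = growth of vehicle-only control cultures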; details: S. cerevisiae sgs1 mutant, hits give high values
How it was run: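 Growth of a yeast strain bearing a defined genetic alteration is measured after compound treatment. Inhibition is expressed relative to vehicle-only controls.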

[14] = NCI Yeast Anticancer Drug Screen. Data for the mlh1 rad18 strain (AID 175); details: S. cerevisiae mlh1 rad18 strain growth inhibition, hits give high values
How it was run: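 Read-out is yeast growth inhibition, calculated against vehicle-only controls. The compound was applied to a strain engineered with DNA damage repair alterations.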

[15] = NCI Yeast Anticancer Drug Screen. Data for the rad18 strain (AID 177); details: S. cerevisiae rad18 mutant growth inhibition, hits give high values
How it was run: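 Growth of the mutant yeast strain after compound exposure, normalised to vehicle-only cultures.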

[16] = NCI Yeast Anticancer Drug Screen. Data for the wt1 strain (AID 149);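 note: 0% = growth of vehicle-treated wt1 cultures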; details: S. cerevisiae wt1 strain (SPY 50644) growth inhibition, hits give high values
How it was run: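 Measured: growth of wt1 yeast under compound versus vehicle treatment, reported as inhibition.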

[17] = at 5.0 µM (retest, dose inferred, filed as 0.5)
[18] = at 50.0 µM (retest, dose inferred, filed as 5.0)

Measured: growth inhibition

COc1cc2ccnc(-c3c4ccccc4c(N)c4c(OC)c(OC)ccc34)c2cc1OC
inactive: [1]; at 1.2 µM 5% | [1]; at 3.7 µM 20% | [1]; at 11.0 µM 60% | [2]; at 1.2 µM 0% | [2]; at 3.7 µM 11% | [2]; at 11.0 µM 22% | [2]; at 33.0 µM 31% | [2]; at 100.0 µM 49% | [3]; at 1.2 µM -1% | [3]; at 3.7 µM -1% | [3]; at 11.0 µM 0% | [3]; at 33.0 µM 2% | [3]; at 100.0 µM 50% | [4]; at 1.2 µM 16% | [4]; at 3.7 µM 50% | [4]; at 50.0 µM 19.3% | [5]; at 1.2 µM -1% | [5]; at 3.7 µM 2% | [5]; [17] 33% | [5]; at 11.0 µM 1% | [5]; at 33.0 µM 7% | [5]; [18] 33% | [5]; at 50.0 µM -2.3% | [5]; at 100.0 µM 46% | [6]; at 1.2 µM 1% | [6]; at 3.7 µM 1% | [6]; at 11.0 µM 3% | [6]; at 33.0 µM 8% | [6]; at 100.0 µM 43% | [7]; [17] 24% | [7]; [18] 24% | [7]; at 50.0 µM -13.9% | [8]; at 1.2 µM -1% | [8]; at 3.7 µM 7% | [8]; at 11.0 µM 9% | [8]; at 33.0 µM 17% | [8]; at 100.0 µM 37% | [9]; [17] 22% | [9]; [18] 22% | [9]; at 50.0 µM 10.8% | [10]; at 1.2 µM -5% | [10]; at 3.7 µM 1% | [10]; [17] -3% | [10]; at 11.0 µM 9% | [10]; at 33.0 µM -4% | [10]; [18] -3% | [10]; at 50.0 µM 6.45% | [10]; at 100.0 µM 24% | [11]; at 1.2 µM -2% | [11]; at 3.7 µM -2% | [11]; at 11.0 µM -2% | [11]; at 33.0 µM 4% | [11]; at 100.0 µM 47% | [12]; at 1.2 µM -4% | [12]; at 3.7 µM -2% | [12]; at 11.0 µM 0% | [12]; at 33.0 µM 2% | [12]; at 100.0 µM 52% | [13]; at 1.2 µM -1% | [13]; at 3.7 µM 1% | [13]; at 11.0 µM 6% | [13]; at 33.0 µM 23% | [14]; [17] 23% | [14]; [18] 23% | [15]; at 1.2 µM 0% | [15]; at 3.7 µM -5% | [15]; at 11.0 µM 8% | [15]; at 33.0 µM 31%
active: [1]; at 33.0 µM 86% | [1]; at 100.0 µM 93% | [4]; [17] 78% | [4]; at 11.0 µM 77% | [4]; at 33.0 µM 90% | [4]; [18] 78% | [4]; at 100.0 µM 94% | [13]; at 100.0 µM 70% | [14]; at 50.0 µM 72.7% | [15]; at 100.0 µM 74%

CCOC(=O)C(Br)C(Br)c1ccccc1Cl (stereo unspecified)
active: [16]; at 33.0 µM 99% | [16]; at 100.0 µM 99% | [2]; at 11.0 µM 96% | [2]; at 33.0 µM 99% | [2]; at 100.0 µM 99% | [3]; at 33.0 µM 99% | [3]; at 100.0 µM 99% | [4]; at 33.0 µM 99% | [4]; [18] 99% | [4]; at 50.0 µM 99.7% | [4]; at 100.0 µM 99% | [5]; at 33.0 µM 99% | [5]; [18] 100% | [5]; at 50.0 µM 99.8% | [5]; at 100.0 µM 99% | [6]; at 33.0 µM 98% | [6]; at 100.0 µM 99% | [7]; [18] 99% | [7]; at 50.0 µM 99.8% | [8]; at 33.0 µM 99% | [8]; at 100.0 µM 99% | [9]; [18] 99% | [9]; at 50.0 µM 99.4% | [10]; at 33.0 µM 98% | [10]; [18] 99% | [10]; at 50.0 µM 99.8% | [10]; at 100.0 µM 99% | [11]; at 11.0 µM 93% | [11]; at 33.0 µM 99% | [11]; at 100.0 µM 99% | [13]; at 11.0 µM 94% | [13]; at 33.0 µM 99% | [13]; at 100.0 µM 99% | [14]; [18] 99% | [14]; at 50.0 µM 99.5% | [15]; at 11.0 µM 89% | [15]; at 33.0 µM 99% | [15]; at 100.0 µM 99%
inactive: [16]; at 1.2 µM -4% | [16]; at 3.7 µM 7% | [16]; at 11.0 µM 46% | [2]; at 1.2 µM 24% | [2]; at 3.7 µM 62% | [3]; at 1.2 µM 0% | [3]; at 3.7 µM 14% | [3]; at 11.0 µM 61% | [4]; at 1.2 µM 5% | [4]; at 3.7 µM 17% | [4]; [17] 23% | [4]; at 11.0 µM 68% | [5]; at 1.2 µM 0% | [5]; at 3.7 µM 12% | [5]; [17] 30% | [5]; at 11.0 µM 47% | [6]; at 1.2 µM 0% | [6]; at 3.7 µM 10% | [6]; at 11.0 µM 47% | [7]; [17] 46% | [8]; at 1.2 µM -2% | [8]; at 3.7 µM 3% | [8]; at 11.0 µM 47% | [9]; [17] 13% | [10]; at 1.2 µM -1% | [10]; at 3.7 µM 7% | [10]; [17] 22% | [10]; at 11.0 µM 47% | [11]; at 1.2 µM -2% | [11]; at 3.7 µM 22% | [13]; at 1.2 µM 10% | [13]; at 3.7 µM 34% | [14]; [17] 39% | [15]; at 1.2 µM 10% | [15]; at 3.7 µM 29%
